# ATXN2 expr inh – ATXN2 expression inhibition. Potency, µM (titrated, usually from 57 µM), hits mostly inhibitors. HEK-293 ATXN2-luciferase reporter, luminescence, 24 h. AID 1745845. 0.72% of 360,000 active; further: nearly all actives have a fitted effect of over 55% in size
#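 qHTS (up to 57 uM final) was run with 24 h compound exposure of reporter cells at 37 °C. Each well was multiplexed: SteadyGlo luminescence measured ATXN2-luciferase expression after a fluorogenic Gly-Phe-AFC viability readout (25 uM final).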
# S2 tox – reduces viability in counter-screen for ATXN expression inhibitors | S2 cells (HEK-293 line with an ATXN2-luciferase reporter) viability, CellTiter-Fluor protease fluorescence, 24 h | Potency, µM (doses to about 56.7 µM), most hits filed as cytotoxic | 0.49% of 400,000 active; further: nearly all actives have a fitted effect of over 40% in size
# KB-3-1 tox – KB-3-1 parental cell cytotoxicity; 1.4% of 400,000 active; KB-3-1 viability, CellTiter-Glo ATP luminescence, 72 h; Potency, µM (doses to about 46.1 µM), most hits filed as cytotoxic; AID 1347075; further: nearly all actives have a fitted effect of over 60% in size
#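 Using CellTiter-Glo luminescence, growth of non-resistant KB-3-1 adenocarcinoma cells is assessed 72 h after pin-tool compound addition at 37 °C. Normalized responses across the concentration series yield fitted curves.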
# HT1080 IDH1KD tx – toxicity to HT-1080 IDH1 knockdown cells (counter line); HT-1080 IDH1 knockdown viability, ATP luminescence, 48 h; Potency, µM (highest dose often 46.1 µM), hits mostly cytotoxic; 2% of 360,000 active; AID 686971
#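 Assay cells: HT-1080 with IDH1 knockdown, 750 per well, RPMI/5% FBS. Exposure: 48 h at 37 °C following 2 h pre-incubation. Read: CellTiter-Glo luminescence; fitted concentration-response, curve class assigned.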
# KB-V1 MDR tox – KB-V1 MDR subline cytotoxicity; 3.4% of 400,000 active; KB-V1 MDR cells viability, CellTiter-Glo, 72 h; Potency, µM (top dose mostly 46.1 µM), most hits filed as cytotoxic; AID 1347076; further: nearly all actives have a fitted effect of over 60% in size
#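 Compound-treated KB-V1 multidrug-resistant cells, 72 h, 37 degrees C; viability by CellTiter-Glo. Fitted qHTS curves give the values.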
# HT1080-NT tox – kills 2HG-producing HT-1080-NT fibrosarcoma cells; HT-1080-NT fibrosarcoma viability, CellTiter-Glo ATP luminescence, 48 h; Potency, µM (top dose mostly 46.1 µM), usual class: cytotoxic; 1.6% of 360,000 active;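 further: NT is the 2HG producing partner of a matched IDH1 knockdown line; nearly all actives have a fitted effect of over 55% in size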
#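 750 cells/well, RPMI + 5% FBS; 2 h settle, compound pin-transfer, 48 h at 37 degrees C. CellTiter-Glo 10 min RT, luminescence. Normalized to DMSO and media-only wells.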
# A number is an active result; – = inactive; ? = inconclusive; · = no result given. This is a sample that favours compounds with a hit; in the whole collection about 6.2% have one here. The call rests on the fitted dose curve; in most records, active means well fitted curve in the direction sought with a large enough effect; inconclusive means small, poorly fitted or top-dose-only effect, or another doubt; inactive means no such curve, though single readings can be large; an effect the other way counts as inactive or inconclusive.
SMILES,ATXN2 expr inh,S2 tox,KB-3-1 tox,HT1080 IDH1KD tx,KB-V1 MDR tox,HT1080-NT tox
O=C(NNC(=S)Nc1cccc(C(F)(F)F)c1)c1ccccc1Cl,?,–,?,?,?,18.4µM
CCOC(=O)Nc1ccc2c(c1)N(C(=O)CCN(CC)CC)c1ccccc1S2=O (stereo not given),–,?,?,26µM,–,16µM
C=CCn1c(CCNC(=O)c2ccc(Cl)c(Cl)c2)nnc1SCCOc1ccc(OC)cc1,–,–,–,?,5.17µM,?
O=C(Cc1cccs1)N(Cc1cccs1)C1(C(=O)NC2CCCC2)CCCCC1,–,–,?,–,8.2µM,–
Clc1ccc2c(N/N=C/c3ccc(Br)cc3)ccnc2c1,–,?,?,?,–,?
CCOC(=O)c1c(C)[nH]c(C)c1S(=O)(=O)N1CCCC(C(=O)NCc2ccc(Cl)cc2)C1 (stereo not given),–,–,–,·,?,·
COc1cc(OC)c(N(C)S(=O)(=O)c2cccc(C(=O)NC3=NCCS3)c2)cc1Cl,?,–,?,16.4µM,?,?
COc1ccc(C(=O)NC(=S)Nc2cccc(NC(=O)c3ccco3)c2)cc1[N+](=O)[O-],–,?,–,–,–,–
COc1cc(C(=O)N/N=C/c2ccsc2C)cc(OC)c1OC,–,–,0.65µM,0.58µM,0.58µM,0.92µM
Cn1c(=N)n(CC(=O)c2ccc(Br)cc2)c2ccccc21,–,?,?,23µM,–,?
COc1ccc(-c2nc(SCC(=O)Nc3ccc4c(c3)OCCO4)c(-c3ccc(F)cc3)[nH]2)cc1,–,?,–,·,–,·
Cn1c(N2CCN(c3ccccn3)CC2)nc2c1c(=O)n(Cc1ccc(Cl)cc1)c(=O)n2C,–,–,–,–,?,–
Cc1ccc(Nc2nccc(N(C)c3ccc4c(C)n(C)nc4c3)n2)cc1S(N)(=O)=O,–,?,·,·,·,·
CCN(CC)CCNC(=O)c1c(C)oc2ncn(C)c(=O)c12,–,–,–,·,–,·
CCc1nn2c(=O)cc(COC(=O)C3CCCCC3)nc2s1,–,–,–,·,?,·
COc1ccc(/C=C/c2cnc3ccccc3n2)cc1OC,·,·,–,·,–,·
CCSC1=NC2(CCN(C(=O)NC3CCCCC3)CC2)N=C1c1ccc(Cl)cc1,–,–,?,·,–,·
Cc1nc(-c2cccc(NC(=O)c3cccs3)c2)cs1,–,–,–,?,–,–
Cc1ccc(C(=O)Nc2cccc(C(F)(F)F)c2)cc1-c1ccc2nc(NCCN3CCOCC3)ncc2c1,6.1µM,·,·,·,·,·
CCOC(=O)COc1cccc2c(=O)n(CC(=O)NCc3ccccc3)ccc12,·,?,0.92µM,0.46µM,1.6µM,0.52µM
N#Cc1nc(-c2ccc(OCc3ccccc3)cc2)oc1NCc1ccco1,–,–,–,–,–,–
Cc1ccc(S(=O)(=O)N(C)c2ccc(C(=O)N3CCN(Cc4ccc5c(c4)OCO5)CC3)cc2)cc1,?,–,12µM,?,1.6µM,?
Cc1cc(C2=NNC(=NC3CC3)SC2)c(C)n1-c1ccccc1,·,–,–,–,–,–
COC(=O)c1c(-c2cccc3ccccc23)csc1NC(=O)Cc1ccc(OC)c(OC)c1,–,–,?,?,–,–
CCOc1ccc(Br)cc1C1C(C(=O)OC)=C(N)Oc2cc(N(C)C)ccc21 (stereo not given),–,–,?,15µM,23µM,12µM
SMILES,ATXN2 expr inh,S2 tox,KB-3-1 tox,HT1080 IDH1KD tx,KB-V1 MDR tox,HT1080-NT tox
Cc1ccccc1C(=O)Nc1cccc(NC(=O)Cn2cnc3c(=O)n(C)c(=O)n(C)c32)c1,–,–,–,11µM,–,?
CCOC(=O)c1cnc2c(cnn2C)c1Oc1ccc(OC)cc1,–,–,–,–,?,–
COc1ccc(C(=O)c2oc3ccccc3c2NC(=O)c2cc(=O)c3ccc(C)cc3o2)cc1Cl,–,–,–,·,–,·
COc1cc2oc(=O)cc(-c3ccc(-c4ccc(N(C)C)cc4)cc3)c2c(OC)c1OC,–,·,–,–,–,–
N=c1c2c(n(Cc3ccc(F)cc3)c3c1CCC3)CCCC2,·,–,?,?,–,?
COc1ccc(CNc2oc(COc3ccccc3)nc2C#N)cc1,–,–,–,–,18.4µM,–
CCc1ccc2nc3nc(C)cc(C)c3c(N)c2c1,?,·,–,12.6µM,20.6µM,?
O=C(CN1CCCCC1)Nc1cccc(Oc2ccccc2)c1,–,–,–,–,–,–
CCCCn1c(=NC(=O)c2ccco2)c(C(=O)OCC)cc2c(=O)n3ccccc3nc21,–,–,–,–,–,–
N/C(=N\OC(=O)N1CCOCC1)c1ccc(Br)cc1,·,–,–,–,21µM,?
O=C1C2C3C=CC(C3)C2C(=O)N1c1ccc(N2CCN(c3ccccn3)CC2)c([N+](=O)[O-])c1 (stereo not given),·,?,–,–,10µM,?
Cc1cc(Cl)n2c(nc3ccccc32)c1C#N,?,·,–,7.3µM,?,9.2µM
Cc1ccc(CSc2ccc3nnc(-c4ccccn4)n3n2)cc1,–,–,–,–,?,–
Cc1cccn2c(=O)c(C(=O)N3CCN(c4ccccc4F)CC3)cnc12,–,?,–,·,–,·
C=CC[N+]1([C@H]2C[C@H]3[C@@H]4CC[C@H]5C[C@H](O)[C@@H](N6CCOCC6)C[C@]5(C)[C@@H]4CC[C@]3(C)[C@H]2OC(C)=O)CCCC1,–,·,·,·,·,·
Cc1nc(NC(=O)c2ccco2)sc1-c1csc(Nc2ccc(Cl)cc2Cl)n1,–,?,–,?,?,?
CCC(C)NS(=O)(=O)c1ccc(N2CCCCS2(=O)=O)cc1 (stereo not given),–,–,–,·,–,·
O=C(Nc1nc(-c2ccco2)cs1)c1ccccc1,–,–,–,–,–,–
COc1ccc(OC)c(NS(=O)(=O)c2ccc3[nH]c4c(c3c2)CCCCC4)c1,?,?,?,·,16.4µM,·
CCOc1ccc(CCNC(=O)c2nnc(Cc3cc(OC)c(OC)c(OC)c3)o2)cc1OCC,–,–,–,·,–,·
O=C(Nc1nccs1)[C@@H]1CC=C[C@@H]2CCN(Cc3ccc(Cl)c(Cl)c3)C(=O)[C@@H]21,·,·,–,·,?,·
COc1cccc(Cn2c3ccc(NC(=O)CCc4ccc(F)cc4)cc3c(=O)n2C)c1,–,?,4.1µM,4.1µM,?,?
COCCCNC(=O)c1sc2nc(C)c(C(=O)Nc3ccc(C)cc3C)c(-c3ccc(Cl)cc3)c2c1N,?,?,–,·,–,·
CCc1nnc(NS(=O)(=O)c2ccc(N=Cc3c(C)[nH]n(-c4ccc(C)c(C)c4)c3=O)cc2)s1,–,–,?,20.6µM,?,?
CCOC(=O)C(C)Oc1cccc2c(=O)n(CC(=O)NCc3ccc4c(c3)OCO4)ccc12 (stereo not given),–,–,6.5µM,?,7.3µM,?
COc1ccccc1Nc1nn2c(=O)c3ccc(C(=O)NCCC4=CCCCC4)cc3nc2s1,3.2µM,·,?,·,?,·
